# Experimental data from the supplement of paper PMC11732987, “Enantioselective OTUD7B fragment discovery through chemoproteomics screening and high-throughput optimisation” (Communications Chemistry, 2025).
# A number with no mark means an inactive call.
# Key:
# Experiment in all cases: log2 ratio of Biotin-Ahx-Ub-VS probe labelling (fragment/DMSO); higher = less target engagement (more negative = stronger competition), active = hit call of the paper (q ≤ 0.05, log2 ratio ≤ -1)
# Conditions in all cases: compound concentration: 200 uM; treatment time: 3 h
# USP9X = USP9X (UniProt Q93008)
# In short: (§1)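 Labelled DUBs from HEK293T lysate were NeutrAvidin-enriched, digested with LysC and trypsin, and run by diaPASEF LC-MS/MS. Before that, each 495 µg sample in Tris/CHAPS/IGEPAL buffer with protease inhibitors was treated in triplicate with fragment at 200 µM or vehicle for 3 h, then with Biotin-Ahx-Ub-VS at 0.5 µM final for 1 h. Values are average log2 ratios of fragment over vehicle by unpaired t-test, based on global-median-normalised Spectronaut label-free quantities from proteins with ≥2 unique peptides.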
# UniProt O00487 = molecular target: UniProt O00487
# In short: as §1
# UniProt O00507 = molecular target: UniProt O00507
# In short: as §1
# UniProt P51784 = molecular target: UniProt P51784
# In short: as §1
# UniProt Q5T2D3 = molecular target: T1, UniProt Q5T2D3
# T1 sequence (whole entry): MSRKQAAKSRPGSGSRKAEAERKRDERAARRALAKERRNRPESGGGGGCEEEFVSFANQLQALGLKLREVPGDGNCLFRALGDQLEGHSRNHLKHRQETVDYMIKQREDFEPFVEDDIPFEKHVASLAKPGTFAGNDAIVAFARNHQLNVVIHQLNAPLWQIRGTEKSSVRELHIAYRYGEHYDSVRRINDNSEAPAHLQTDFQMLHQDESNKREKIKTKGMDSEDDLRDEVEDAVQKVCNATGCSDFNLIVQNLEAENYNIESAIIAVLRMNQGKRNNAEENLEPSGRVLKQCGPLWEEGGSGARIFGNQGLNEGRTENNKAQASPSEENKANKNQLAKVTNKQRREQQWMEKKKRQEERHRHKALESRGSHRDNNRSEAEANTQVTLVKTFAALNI
# In short: as §1
# UniProt Q8TE49 = molecular target: T2, UniProt Q8TE49
# T2 sequence (whole entry): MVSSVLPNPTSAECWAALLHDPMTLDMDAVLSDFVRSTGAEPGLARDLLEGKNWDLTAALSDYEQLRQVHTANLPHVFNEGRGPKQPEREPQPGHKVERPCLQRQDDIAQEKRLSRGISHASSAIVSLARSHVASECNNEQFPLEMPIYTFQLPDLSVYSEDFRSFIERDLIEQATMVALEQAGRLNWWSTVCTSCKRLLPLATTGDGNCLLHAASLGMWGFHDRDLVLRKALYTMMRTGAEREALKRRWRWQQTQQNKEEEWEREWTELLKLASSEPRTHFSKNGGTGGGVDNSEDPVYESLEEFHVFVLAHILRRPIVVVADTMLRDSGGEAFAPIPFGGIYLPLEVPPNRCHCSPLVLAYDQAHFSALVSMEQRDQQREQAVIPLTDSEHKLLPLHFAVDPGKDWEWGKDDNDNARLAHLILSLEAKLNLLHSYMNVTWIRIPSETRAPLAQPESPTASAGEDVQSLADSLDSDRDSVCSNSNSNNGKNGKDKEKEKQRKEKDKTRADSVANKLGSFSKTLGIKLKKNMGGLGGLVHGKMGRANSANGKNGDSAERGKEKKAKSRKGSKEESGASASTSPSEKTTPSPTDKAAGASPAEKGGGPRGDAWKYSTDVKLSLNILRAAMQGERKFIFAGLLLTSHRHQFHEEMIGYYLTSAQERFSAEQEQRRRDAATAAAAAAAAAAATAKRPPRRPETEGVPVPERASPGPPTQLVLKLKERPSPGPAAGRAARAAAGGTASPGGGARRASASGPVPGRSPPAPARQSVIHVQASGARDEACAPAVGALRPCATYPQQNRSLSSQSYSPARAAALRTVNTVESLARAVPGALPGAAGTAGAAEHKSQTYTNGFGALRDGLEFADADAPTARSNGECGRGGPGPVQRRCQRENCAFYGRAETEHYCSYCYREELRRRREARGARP
# In short: as §1
# UniProt Q9P2H5 = molecular target: T3, UniProt Q9P2H5
# T3 sequence (whole entry): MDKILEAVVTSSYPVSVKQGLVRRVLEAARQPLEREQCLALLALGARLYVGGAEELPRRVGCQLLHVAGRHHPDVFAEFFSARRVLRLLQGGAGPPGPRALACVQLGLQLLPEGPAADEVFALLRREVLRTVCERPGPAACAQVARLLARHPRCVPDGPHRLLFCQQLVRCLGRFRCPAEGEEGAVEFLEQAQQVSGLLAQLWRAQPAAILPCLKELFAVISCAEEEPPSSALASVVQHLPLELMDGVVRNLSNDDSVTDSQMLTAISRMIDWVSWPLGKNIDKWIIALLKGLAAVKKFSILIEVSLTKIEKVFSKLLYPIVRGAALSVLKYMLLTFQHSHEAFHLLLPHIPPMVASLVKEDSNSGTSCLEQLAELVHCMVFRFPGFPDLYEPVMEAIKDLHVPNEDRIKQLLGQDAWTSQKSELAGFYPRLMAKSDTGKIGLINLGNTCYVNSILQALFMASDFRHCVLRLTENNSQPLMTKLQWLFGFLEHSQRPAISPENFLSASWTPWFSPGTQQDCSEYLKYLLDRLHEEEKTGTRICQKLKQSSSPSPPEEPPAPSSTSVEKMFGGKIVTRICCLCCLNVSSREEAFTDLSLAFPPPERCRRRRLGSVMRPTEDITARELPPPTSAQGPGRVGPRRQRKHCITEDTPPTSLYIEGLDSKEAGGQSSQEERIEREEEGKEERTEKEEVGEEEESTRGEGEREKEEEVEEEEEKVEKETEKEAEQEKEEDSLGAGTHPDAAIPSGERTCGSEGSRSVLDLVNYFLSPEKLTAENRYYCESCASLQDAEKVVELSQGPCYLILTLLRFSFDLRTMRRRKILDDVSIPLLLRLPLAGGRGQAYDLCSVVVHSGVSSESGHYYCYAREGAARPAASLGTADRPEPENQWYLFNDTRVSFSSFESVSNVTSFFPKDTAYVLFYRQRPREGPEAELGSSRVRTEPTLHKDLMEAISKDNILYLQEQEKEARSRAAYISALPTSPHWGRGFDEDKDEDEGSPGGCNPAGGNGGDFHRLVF
# In short: as §1
# UniProt Q9UGI0 = molecular target: T4, UniProt Q9UGI0
# T4 sequence (whole entry): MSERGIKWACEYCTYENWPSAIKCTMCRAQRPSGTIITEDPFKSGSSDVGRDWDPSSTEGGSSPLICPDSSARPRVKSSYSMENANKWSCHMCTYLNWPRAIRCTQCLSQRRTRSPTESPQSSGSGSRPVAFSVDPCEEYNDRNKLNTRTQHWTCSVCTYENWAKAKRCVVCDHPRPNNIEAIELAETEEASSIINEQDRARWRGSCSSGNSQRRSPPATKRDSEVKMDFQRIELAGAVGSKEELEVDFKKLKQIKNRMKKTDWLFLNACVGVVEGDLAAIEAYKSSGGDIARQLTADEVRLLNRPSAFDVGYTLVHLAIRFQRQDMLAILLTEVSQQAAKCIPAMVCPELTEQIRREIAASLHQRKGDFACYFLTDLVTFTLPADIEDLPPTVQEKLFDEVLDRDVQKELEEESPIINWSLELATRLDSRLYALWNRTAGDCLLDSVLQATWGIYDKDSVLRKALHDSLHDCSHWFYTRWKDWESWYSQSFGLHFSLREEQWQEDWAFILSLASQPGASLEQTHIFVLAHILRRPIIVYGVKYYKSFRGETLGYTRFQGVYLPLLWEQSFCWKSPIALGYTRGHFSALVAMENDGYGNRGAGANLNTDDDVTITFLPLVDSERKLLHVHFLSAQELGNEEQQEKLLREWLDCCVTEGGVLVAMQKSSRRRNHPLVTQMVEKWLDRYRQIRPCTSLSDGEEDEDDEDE
# In short: as §1
# YOD1 = molecular target: T5, YOD1 (UniProt Q5VVQ6)
# T5 sequence (whole entry): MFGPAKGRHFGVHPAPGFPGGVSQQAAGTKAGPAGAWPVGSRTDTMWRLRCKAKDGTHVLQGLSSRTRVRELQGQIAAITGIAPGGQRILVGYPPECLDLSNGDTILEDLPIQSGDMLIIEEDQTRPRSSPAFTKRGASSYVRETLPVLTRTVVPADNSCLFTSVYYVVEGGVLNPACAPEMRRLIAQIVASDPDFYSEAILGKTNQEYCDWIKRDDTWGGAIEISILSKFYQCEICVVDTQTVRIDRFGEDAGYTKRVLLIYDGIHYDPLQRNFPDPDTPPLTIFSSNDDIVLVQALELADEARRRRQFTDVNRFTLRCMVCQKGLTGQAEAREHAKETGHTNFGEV
# In short: as §1
# UniProt O00507, sequence (O00507 whole entry): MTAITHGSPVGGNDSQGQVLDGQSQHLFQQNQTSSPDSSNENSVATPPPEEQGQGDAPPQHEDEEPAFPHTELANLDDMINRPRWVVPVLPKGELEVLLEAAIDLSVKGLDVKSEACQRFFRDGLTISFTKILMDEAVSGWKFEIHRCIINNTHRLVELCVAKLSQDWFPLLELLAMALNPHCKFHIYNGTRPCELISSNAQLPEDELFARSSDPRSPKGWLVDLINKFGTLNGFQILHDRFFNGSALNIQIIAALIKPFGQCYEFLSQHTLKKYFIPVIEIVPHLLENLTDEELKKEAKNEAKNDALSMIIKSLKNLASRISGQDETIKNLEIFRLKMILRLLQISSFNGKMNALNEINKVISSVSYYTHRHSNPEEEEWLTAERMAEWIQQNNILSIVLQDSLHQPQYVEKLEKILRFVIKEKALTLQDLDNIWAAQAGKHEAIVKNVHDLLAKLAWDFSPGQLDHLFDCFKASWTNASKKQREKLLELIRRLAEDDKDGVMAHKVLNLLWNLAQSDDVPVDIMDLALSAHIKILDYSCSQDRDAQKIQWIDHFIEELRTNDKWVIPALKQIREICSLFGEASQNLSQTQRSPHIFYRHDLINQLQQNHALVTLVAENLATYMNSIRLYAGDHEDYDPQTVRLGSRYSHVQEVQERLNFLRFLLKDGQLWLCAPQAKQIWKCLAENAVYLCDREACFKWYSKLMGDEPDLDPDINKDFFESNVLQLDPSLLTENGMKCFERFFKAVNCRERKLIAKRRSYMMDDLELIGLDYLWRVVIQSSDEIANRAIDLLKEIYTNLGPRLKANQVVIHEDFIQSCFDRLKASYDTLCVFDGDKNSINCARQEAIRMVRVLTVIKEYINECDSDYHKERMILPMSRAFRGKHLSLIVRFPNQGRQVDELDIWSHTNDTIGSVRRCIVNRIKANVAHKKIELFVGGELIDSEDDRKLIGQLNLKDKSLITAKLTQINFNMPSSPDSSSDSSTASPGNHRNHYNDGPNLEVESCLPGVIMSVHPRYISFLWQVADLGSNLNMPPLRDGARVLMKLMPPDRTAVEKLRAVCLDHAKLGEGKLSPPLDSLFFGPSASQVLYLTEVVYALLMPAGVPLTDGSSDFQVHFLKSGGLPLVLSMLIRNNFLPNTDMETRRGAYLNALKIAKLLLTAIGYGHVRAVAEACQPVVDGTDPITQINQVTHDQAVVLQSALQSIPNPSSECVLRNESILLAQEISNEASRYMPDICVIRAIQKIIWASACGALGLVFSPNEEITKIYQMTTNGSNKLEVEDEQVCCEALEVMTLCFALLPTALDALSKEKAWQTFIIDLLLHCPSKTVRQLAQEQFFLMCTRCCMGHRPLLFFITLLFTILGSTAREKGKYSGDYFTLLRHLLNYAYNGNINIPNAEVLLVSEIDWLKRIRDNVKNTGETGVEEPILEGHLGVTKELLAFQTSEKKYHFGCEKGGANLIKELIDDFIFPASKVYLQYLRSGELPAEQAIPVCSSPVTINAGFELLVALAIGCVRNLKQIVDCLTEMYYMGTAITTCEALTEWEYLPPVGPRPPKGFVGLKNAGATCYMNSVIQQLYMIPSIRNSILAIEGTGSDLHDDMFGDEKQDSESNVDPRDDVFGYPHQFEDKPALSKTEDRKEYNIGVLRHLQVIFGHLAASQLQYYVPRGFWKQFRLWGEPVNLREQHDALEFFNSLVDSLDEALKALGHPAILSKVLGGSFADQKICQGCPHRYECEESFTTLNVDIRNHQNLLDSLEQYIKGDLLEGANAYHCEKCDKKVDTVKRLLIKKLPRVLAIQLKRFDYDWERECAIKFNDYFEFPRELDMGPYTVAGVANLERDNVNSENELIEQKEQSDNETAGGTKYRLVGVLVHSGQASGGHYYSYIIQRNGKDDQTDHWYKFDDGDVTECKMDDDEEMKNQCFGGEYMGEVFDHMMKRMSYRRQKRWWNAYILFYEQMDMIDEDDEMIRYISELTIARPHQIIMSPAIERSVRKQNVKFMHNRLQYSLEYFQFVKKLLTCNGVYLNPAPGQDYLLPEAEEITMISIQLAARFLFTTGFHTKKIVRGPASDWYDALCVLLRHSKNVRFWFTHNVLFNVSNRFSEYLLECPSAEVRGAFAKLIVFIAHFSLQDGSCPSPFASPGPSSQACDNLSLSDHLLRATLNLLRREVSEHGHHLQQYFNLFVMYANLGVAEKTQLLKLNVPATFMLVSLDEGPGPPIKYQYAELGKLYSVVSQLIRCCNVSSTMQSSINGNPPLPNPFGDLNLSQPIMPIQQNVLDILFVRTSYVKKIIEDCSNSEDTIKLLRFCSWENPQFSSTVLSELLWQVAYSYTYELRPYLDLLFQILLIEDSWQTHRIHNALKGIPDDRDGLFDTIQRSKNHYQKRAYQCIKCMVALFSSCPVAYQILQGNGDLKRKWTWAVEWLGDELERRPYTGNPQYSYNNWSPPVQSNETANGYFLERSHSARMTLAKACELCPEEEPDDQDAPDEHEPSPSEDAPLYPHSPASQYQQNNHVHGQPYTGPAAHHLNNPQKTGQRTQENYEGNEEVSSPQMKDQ
# UniProt P51784, sequence (P51784 whole entry): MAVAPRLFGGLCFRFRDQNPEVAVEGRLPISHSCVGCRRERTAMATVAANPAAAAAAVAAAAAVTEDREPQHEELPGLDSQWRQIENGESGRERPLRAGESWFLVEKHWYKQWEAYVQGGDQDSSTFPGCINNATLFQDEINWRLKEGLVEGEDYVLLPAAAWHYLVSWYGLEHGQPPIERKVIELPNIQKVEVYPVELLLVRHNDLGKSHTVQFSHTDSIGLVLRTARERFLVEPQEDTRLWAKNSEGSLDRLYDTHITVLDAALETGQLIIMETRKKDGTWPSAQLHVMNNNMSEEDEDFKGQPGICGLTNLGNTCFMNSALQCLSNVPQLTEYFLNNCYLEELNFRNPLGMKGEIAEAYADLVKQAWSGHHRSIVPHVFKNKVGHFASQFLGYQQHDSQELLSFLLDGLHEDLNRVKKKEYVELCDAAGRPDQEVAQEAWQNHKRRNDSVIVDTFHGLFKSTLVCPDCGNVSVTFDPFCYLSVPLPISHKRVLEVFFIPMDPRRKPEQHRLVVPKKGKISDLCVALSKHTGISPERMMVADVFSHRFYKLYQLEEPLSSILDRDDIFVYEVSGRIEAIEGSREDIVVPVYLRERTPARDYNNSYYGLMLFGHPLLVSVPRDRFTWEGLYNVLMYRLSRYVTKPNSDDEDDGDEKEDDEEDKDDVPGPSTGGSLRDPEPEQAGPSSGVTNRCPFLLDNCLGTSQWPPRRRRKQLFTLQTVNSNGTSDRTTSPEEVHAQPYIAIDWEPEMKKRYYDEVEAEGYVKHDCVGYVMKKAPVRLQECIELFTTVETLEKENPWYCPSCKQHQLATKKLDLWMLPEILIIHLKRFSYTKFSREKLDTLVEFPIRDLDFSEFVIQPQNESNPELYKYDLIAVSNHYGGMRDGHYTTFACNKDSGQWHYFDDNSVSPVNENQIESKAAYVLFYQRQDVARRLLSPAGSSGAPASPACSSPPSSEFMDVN
# UniProt O00487, sequence (O00487 whole entry): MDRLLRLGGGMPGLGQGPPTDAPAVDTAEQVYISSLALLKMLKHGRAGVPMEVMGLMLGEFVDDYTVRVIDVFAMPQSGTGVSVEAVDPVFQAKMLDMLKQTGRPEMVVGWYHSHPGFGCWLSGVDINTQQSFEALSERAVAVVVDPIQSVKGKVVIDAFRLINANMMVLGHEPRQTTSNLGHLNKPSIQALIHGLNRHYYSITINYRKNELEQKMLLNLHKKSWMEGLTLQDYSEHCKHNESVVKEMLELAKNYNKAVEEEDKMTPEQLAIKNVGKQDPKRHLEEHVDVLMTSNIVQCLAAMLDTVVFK
structure (smiles),measurement,setting,value
CC(NC(=O)CCl)c1csc(-c2ccccc2)n1.Cl (centres undefined),log2 ratio of Biotin-Ahx-Ub-VS probe labelling,USP9X,-0.619
same,log2 ratio of Biotin-Ahx-Ub-VS probe labelling,UniProt O00487,-0.213
same,log2 ratio of Biotin-Ahx-Ub-VS probe labelling,UniProt O00507,-0.472
same,log2 ratio of Biotin-Ahx-Ub-VS probe labelling,UniProt P51784,-0.138
same,log2 ratio of Biotin-Ahx-Ub-VS probe labelling,UniProt Q5T2D3,-0.671
same,log2 ratio of Biotin-Ahx-Ub-VS probe labelling,UniProt Q8TE49,-1.08 (active)
same,log2 ratio of Biotin-Ahx-Ub-VS probe labelling,UniProt Q9P2H5,-0.482
same,log2 ratio of Biotin-Ahx-Ub-VS probe labelling,UniProt Q9UGI0,-0.494
same,log2 ratio of Biotin-Ahx-Ub-VS probe labelling,YOD1,-0.459
